According to PubChem BioAssay (NCATS):
Records with an inconclusive call do not appear. Calls of active or inactive are those of the source. Unless noted, calls come from the whole dose curve; as a rule, active = well fitted curve in either direction with a large enough effect (not every such curve was filed as active); inconclusive = small, poorly fitted or top-dose-only effect, or another doubt; inactive = flat fitted curve, though single readings scatter.

Tests used:
[1] = AP1 Signaling Pathway (AID 357); settings: ME-180 AP-1-bla reporter, EGF-induced, beta-lactamase ratio, 5 h; at 17.2 µM (top of the series) unless noted;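 note: ME-180 reporter cells stimulated with EGF at its EC50 level; % is set by controls: 0 for no effect and ±100 for the full control effect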
Summary of the method: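 Cells are seeded overnight, exposed to compound titrations and an EC50 level of EGF for 5 hours at 37 °C, then loaded with CCF4 dye for 2.5 hours. Beta-lactamase activity under the AP-1 element is read as a blue/green ratio.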

[2] = NFAT Signaling Pathway (AID 444); settings: Jurkat NFAT-bla M1, carbachol, beta-lactamase ratio, 5 h; at 17.2 µM (top of the series) unless noted;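 note: carbachol stimulus at about its EC50 of 1 µM final; % is set by controls: 0 for no effect and ±100 for the full control effect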
Summary of the method: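 Jurkat cells carrying an NFAT-driven β-lactamase reporter and co-transfected muscarinic M1 receptor were treated with compound plus carbachol (1 uM final, an EC50 level) for 5 h at 37 °C. CCF4 loading followed for 1 h at RT; 460/530 nm ratio gave %activity.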

[3] = Stat Signaling Pathway (AID 446); settings: ME-180 SIE beta-lactamase reporter, IL-6 stimulated, 5 h; at 17.2 µM (top of the series) unless noted;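 note: ME-180 cervical cancer cells given 40 pM IL-6 alongside compound; SIE-controlled beta-lactamase reporter measured as 460/530 nm FRET emission ratio; % is set by controls: 0 for no effect and ±100 for the full control effect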
Summary of the method: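 Screening format detects activators and inhibitors alike: ME-180 SIE-bla cells stimulated at 40 pM IL-6 for 5 hrs with compound, then dual-emission beta-lactamase read at 405 nm excitation.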

[4] = target: Glucocorticoid receptor (Homo sapiens) (UniProt P04150); assay: GR-GFP Redistribution (AID 450;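 active = compounds whose dose series gives a full or clear partial fitted curve of increased nuclear translocation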; note: potency is the fitted concentration of half-maximal effect)
[5] = qHTS Assay for Identification of Small Molecule Agonists for Hypoxia Response Element Signaling Pathway (AID 914; active = well fitted activation curve with a large enough effect in the signal ratio, with a control signal flat, not every such curve was filed as active; the % refers to the signal ratio; note: % of control where 0% means no effect); settings: ME-180 (cervical carcinoma) HRE-bla reporter, beta-lactamase ratio, CoCl2, 17 h; activation: stronger effect = higher value
Summary of the method: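 HRE-bla ME-180 assay for agonist-like enhancement of an EC50 CoCl2 stimulus: 17 h at 37 degrees Celsius, CCF4 for 2.5 h, ratiometric 460/530 nm signal converted to %Activity and fitted to AC50.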

[6] = target: Cytochrome P450 3A4 (Homo sapiens) (UniProt P08684); assay: qHTS Assay for Activators of Cytochrome P450 3A4 (AID 885; active = well fitted curve in the direction sought with a large enough effect; an effect the other way counts as inactive or inconclusive; note: nearly all actives have a fitted effect of over 65% in size)
Summary of the method: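 Steps: enzyme/substrate mix dispensed; compound added, 10 min RT; NADPH regeneration solution added, 60 min RT; luciferin detection buffer stops reaction; 20 min later luminescence measured.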

[7] = target: DNA dC->dU-editing enzyme APOBEC-3G (Homo sapiens) (UniProt Q9HC16); assay: qHTS for inhibitors of Vif-A3G interactions: Validation (AID 588379; active = well fitted curve in the direction sought with a large enough effect; an effect the other way counts as inactive or inconclusive; note: 0% is about no effect)
Summary of the method: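 HeLa cells stably expressing Vif and A3G-eYFP, 700 cells/well, incubated overnight at 37 deg C, then exposed to compound overnight at 37 deg C. Inhibition of Vif-mediated degradation read as increased yellow fluorescence (Ex 488/Em 500-530) by laser-scanning cytometry.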

Chain of Glucocorticoid receptor (Homo sapiens) (P04150 whole entry, looked up): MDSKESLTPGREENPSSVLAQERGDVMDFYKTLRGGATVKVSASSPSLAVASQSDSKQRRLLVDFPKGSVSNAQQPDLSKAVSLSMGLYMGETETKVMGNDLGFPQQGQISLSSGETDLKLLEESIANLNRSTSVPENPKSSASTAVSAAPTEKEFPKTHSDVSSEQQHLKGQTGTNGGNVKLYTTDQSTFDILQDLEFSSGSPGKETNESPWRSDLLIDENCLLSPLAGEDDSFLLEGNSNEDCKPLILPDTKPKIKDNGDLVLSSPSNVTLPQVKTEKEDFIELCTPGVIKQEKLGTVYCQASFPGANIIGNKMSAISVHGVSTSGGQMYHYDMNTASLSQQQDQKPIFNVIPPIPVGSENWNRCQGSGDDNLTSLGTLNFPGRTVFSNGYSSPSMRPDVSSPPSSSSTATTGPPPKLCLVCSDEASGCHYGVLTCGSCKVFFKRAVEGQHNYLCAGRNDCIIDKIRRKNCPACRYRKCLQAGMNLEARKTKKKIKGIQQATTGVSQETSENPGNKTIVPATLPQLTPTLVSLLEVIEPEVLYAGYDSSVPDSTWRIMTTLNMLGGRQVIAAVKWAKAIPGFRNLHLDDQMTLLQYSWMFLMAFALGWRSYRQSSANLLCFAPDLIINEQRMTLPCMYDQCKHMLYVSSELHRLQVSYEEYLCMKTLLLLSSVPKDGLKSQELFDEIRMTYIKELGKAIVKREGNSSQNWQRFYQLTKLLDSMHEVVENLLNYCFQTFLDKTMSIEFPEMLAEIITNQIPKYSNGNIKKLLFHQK
Chain of Cytochrome P450 3A4 (Homo sapiens) (P08684 whole entry, looked up): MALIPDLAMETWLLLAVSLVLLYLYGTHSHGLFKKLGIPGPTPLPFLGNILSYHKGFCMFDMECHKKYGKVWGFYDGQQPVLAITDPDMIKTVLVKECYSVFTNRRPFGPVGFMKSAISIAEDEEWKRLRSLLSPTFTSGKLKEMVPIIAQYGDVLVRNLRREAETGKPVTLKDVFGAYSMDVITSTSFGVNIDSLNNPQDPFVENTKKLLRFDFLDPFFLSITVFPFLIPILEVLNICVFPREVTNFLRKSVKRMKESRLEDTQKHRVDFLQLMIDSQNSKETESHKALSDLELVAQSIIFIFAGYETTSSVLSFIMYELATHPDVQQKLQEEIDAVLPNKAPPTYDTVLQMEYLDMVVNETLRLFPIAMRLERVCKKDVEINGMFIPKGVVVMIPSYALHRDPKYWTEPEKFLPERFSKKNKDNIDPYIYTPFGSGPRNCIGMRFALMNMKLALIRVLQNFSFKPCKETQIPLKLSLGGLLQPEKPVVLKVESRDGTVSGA
Chain of DNA dC->dU-editing enzyme APOBEC-3G (Homo sapiens) (Q9HC16 whole entry, looked up): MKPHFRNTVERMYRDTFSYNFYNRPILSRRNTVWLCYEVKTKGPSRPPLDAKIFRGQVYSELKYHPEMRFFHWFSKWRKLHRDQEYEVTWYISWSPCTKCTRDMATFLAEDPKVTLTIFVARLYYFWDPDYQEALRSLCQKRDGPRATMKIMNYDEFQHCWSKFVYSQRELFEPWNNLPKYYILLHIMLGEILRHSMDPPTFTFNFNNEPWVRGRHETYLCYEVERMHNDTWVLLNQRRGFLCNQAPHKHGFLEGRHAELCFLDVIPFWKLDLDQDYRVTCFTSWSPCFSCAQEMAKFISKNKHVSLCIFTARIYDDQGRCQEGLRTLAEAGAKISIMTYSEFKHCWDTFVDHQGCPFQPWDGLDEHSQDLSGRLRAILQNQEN

CCOc1ccc(-c2nnc3sc(-c4ccccc4OC)nn23)cc1
inactive: activity change, negative = inhibition [1] 18% | activity change, negative = inhibition [2] -19.8% | activity, negative = inhibition [3] 5.75% | Potency [4] > 20.6 µM | activation [5] -10.9%

CNc1ccccc1-c1nc2ccccc2n(C)c1=O
inactive: activity change, negative = inhibition [1] 11.2% | activity change, negative = inhibition [2] -2.49% | activity, negative = inhibition [3] 12% | Potency [4] > 20.6 µM | activation [5] -4.3%

CCOc1ccc(C2C(C#N)=C(N)SC(N)=C2C#N)cc1OC
inactive: activity change, negative = inhibition [1] 0.186% | activity change, negative = inhibition [2] 10.8% | activity, negative = inhibition [3] -5.25% | Potency [4] > 20.6 µM | activation [5] -15.3%

Cc1cc(C)nc(N(C#N)CN2C(=O)c3ccccc3C2=O)n1
inactive: activity change, negative = inhibition [1] 2.24% | activity change, negative = inhibition [2] -1.49% | activity, negative = inhibition [3] 0.344% | Potency [4] > 20.6 µM | activation [5] 12.2%

CN1C(=O)c2ccc(N(C)C)cc2C1=O
inactive: activity change, negative = inhibition [1] 1.85% | activity change, negative = inhibition [2] -12.3% | activity, negative = inhibition [3] 1.02% | Potency [4] > 20.6 µM | activation [5] 14.5%

O=c1c2ccccc2ncn1Cc1ccco1
inactive: activity change, negative = inhibition [1] 14.1% | activity change, negative = inhibition [2] -4.44% | activity, negative = inhibition [3] 2.8% | Potency [4] > 20.6 µM | activation [5] 2.2%

Cc1cc(C(F)(F)F)c(C#N)c(SCC(=O)NC2CC2)n1
inactive: activity change, negative = inhibition [1] 19.7% | activity change, negative = inhibition [2] -9.19% | activity, negative = inhibition [3] 1.05% | Potency [4] > 20.6 µM | activation [5] 16.3%

COc1ccc(C2CC(C(F)(F)F)n3ncc(C(=O)Nc4cccc(O)c4)c3N2)cc1OC (stereo unspecified)
inactive: activity change, negative = inhibition [1] -24.1% | activity change, negative = inhibition [2] -0.0394% | activity, negative = inhibition [3] -21.1% | Potency [4] > 20.6 µM | activation [5] -22.3%

COC1=CC(=O)CC(C)C12Oc1c(Cl)c(OC)cc(OC)c1C2=O (stereo unspecified)
inactive: activity change, negative = inhibition [1] -16.1% | activity change, negative = inhibition [2] -12.3% | activity, negative = inhibition [3] 4.38% | Potency [4] > 20.6 µM | Potency [6] | outcome [7]

O=C(CNC1C(=O)Nc2ccccc21)Sc1ccccc1 (stereo unspecified)
inactive: activity change, negative = inhibition [1] -0.11% | activity change, negative = inhibition [2] -10.4% | activity, negative = inhibition [3] 9.1% | Potency [4] > 20.6 µM | activation [5] 4%

CC(C)c1nc(N2CCOCC2)c(C#N)c2c1COC(C)(C)C2
inactive: activity change, negative = inhibition [1] -19.1% | activity change, negative = inhibition [2] -4.43% | activity, negative = inhibition [3] 11.9% | Potency [4] > 20.6 µM | activation [5] -24.7%
